According to the supplement of paper PMC8728848:
Shown is part of a subset that was picked to be rich in the strongest signals.

Legend:
Assay in all cases: glycan array binding signal (z-score within array); higher = stronger binding
Details in all cases: glycan notation: IUPAC condensed, linker removed
[1] = test system: Fuc(a1-2)Gal(b1-3)[Fuc(a1-4)]GlcNAc(b1-2)Man(a1-3)[Fuc(a1-2)Gal(b1-3)[Fuc(a1-4)]GlcNAc(b1-2)Man(a1-6)]Man(b1-4)GlcNAc(b1-4)GlcNAc
How it was run: (§1)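 The binding signal is a Z-score computed within each array and averaged over linkers. Arrays of the same protein sequence at different concentrations or buffers were also averaged together. Data originate from 3228 arrays in the Consortium for Functional Glycomics database, kept only where the protein sequence was available.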

[2] = test system: Fuc(a1-2)Gal(b1-3)[Fuc(a1-4)]GlcNAc(b1-2)Man(a1-3)[Fuc(a1-2)Gal(b1-3)[Fuc(a1-4)]GlcNAc(b1-2)Man(a1-6)]Man(b1-4)GlcNAc(b1-4)[Fuc(a1-6)]GlcNAc(b1-4)[Fuc(a1-6)]GlcNAc
How it was run: as §1

[3] = test system: Fuc(a1-2)Gal(b1-3)[Fuc(a1-4)]GlcNAc
How it was run: as §1

[4] = test system: Fuc(a1-2)Gal(b1-4)GlcNAc(b1-2)[Fuc(a1-2)Gal(b1-4)GlcNAc(b1-4)]Man(a1-3)[Fuc(a1-2)Gal(b1-4)GlcNAc(b1-2)Man(a1-6)]Man(b1-4)GlcNAc(b1-4)GlcNAc
How it was run: as §1

[5] = test system: Fuc(a1-2)Gal(b1-4)Glc6S
How it was run: as §1

[6] = test system: Fuc(a1-2)Gal(b1-4)GlcNAc(b1-3)GalNAc
How it was run: as §1

[7] = test system: Fuc(a1-2)Gal(b1-4)GlcNAc(b1-2)Man(a1-3)[Fuc(a1-2)Gal(b1-4)GlcNAc(b1-2)Man(a1-6)]Man(b1-4)GlcNAc(b1-4)[Fuc(a1-6)]GlcNAc
How it was run: as §1

[8] = test system: Fuc(a1-2)Gal(b1-4)GlcNAc(b1-3)Gal(b1-4)GlcNAc(b1-2)Man(a1-3)[Fuc(a1-2)Gal(b1-4)GlcNAc(b1-3)Gal(b1-4)GlcNAc(b1-2)Man(a1-6)]Man(b1-4)GlcNAc(b1-4)GlcNAc
How it was run: as §1

[9] = test system: Fuc(a1-2)Gal(b1-4)GlcNAc(b1-3)Gal(b1-4)GlcNAc(b1-3)Gal(b1-4)GlcNAc
How it was run: as §1

[10] = test system: Fuc(a1-2)Gal(b1-4)GlcNAc(b1-3)Gal(b1-4)GlcNAc
How it was run: as §1

For “SpGH101 (Streptococcus pneumoniae), Q8DR60”, which “glycan array binding signal (z-score)” value [1] is on record?
The value was 0.018.

For Epa22, which “glycan array binding signal (z-score)” value [2] is on record?
The value was 0.488.

Actinohivin (Actinomycete K97) was tested. Which “glycan array binding signal (z-score)” value [2] did it give?
The value was 0.06.

For “AgI/II Vhelical-GFP (Streptococcus mutans)”, which “glycan array binding signal (z-score)” value [3] is on record?
The value was -0.149.

What about the “glycan array binding signal (z-score)” value [4] of the same substance?
Its value is -0.246.

How did the “glycan array binding signal (z-score)” value [5] turn out when “SiiE (Salmonella typhimurium), A0A0H3NVH0” was run?
Its value is 3.24.

What about the “glycan array binding signal (z-score)” value [6] of the same substance?
Its value is -0.206.

How did the “glycan array binding signal (z-score)” value [7] turn out when AgI/IIC123-GFP (Streptococcus mutans) was run?
The value was -0.573.

What does the source list for LcI (Legionella pneumophila)?
glycan array binding signal (z-score) [7]: 0.257; glycan array binding signal (z-score) [8]: 3.4

Which “glycan array binding signal (z-score)” value [4] does the source give for Wza (Escherichia coli), P0A930 here?
Its value is 0.441.

Which “glycan array binding signal (z-score)” value [9] does the source give for BambL (Burhholderia ambifaria), Q0B4G1 here?
The value was 3.79.

And the “glycan array binding signal (z-score)” value [10]?
Its value is 3.14.

What about the “glycan array binding signal (z-score)” value [6] of the same substance?
The value was -0.033.

GspB (Streptococcus gordonii), Q939N5 was tested. Which “glycan array binding signal (z-score)” value [9] did it give?
Its value is 0.
